High-throughput results as filed in PubChem BioAssay.
This is a sample that favours compounds with a hit; in the whole collection about 4.7% have one here.
TGFb inhibitor = qHTS for Inhibitors of TGF-b; HepG2 CAGA-GFP TGF-b/SMAD3 reporter, GFP fluorescence, 18 h; TGF-beta stimulated, 500 pg/mL final; Potency, µM (titrated, usually from 46.1 µM), for the others: at the highest dose activity, negative = inhibition, hits mostly inhibitors; hit rate 1.2% among 410,000; AID 588855, 2011; also: potency is read from the fitted curve at half-maximal effect; % is scaled to controls: 0 for no effect and ±100 for the full control effect; nearly all actives have a fitted effect of over 65% in size
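Read-out: total well GFP (ex488/em500-530) summed from mean per-cell fluorescence. Cells: HEPG2 CAGA-GFP, 1% FBS DMEM, 18 h at 37 degrees C with 500 pg/mL final TGF-beta. Unstimulated wells served as the full-inhibition control; stimulated DMSO wells = 0%.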
ATXN viability = Viability Counterscreen for Primary qHTS for Inhibitors of ATXN expression; hit rate 0.49% among 400,000; S2 cells (HEK-293 line with an ATXN2-luciferase reporter) viability, CellTiter-Fluor protease fluorescence, 24 h; Potency, µM (doses to about 56.7 µM), most hits filed as cytotoxic; also: potency is read from the fitted curve at half-maximal effect; nearly all actives have a fitted effect of over 40% in size
D3 ag = qHTS of D3 Dopamine Receptor Agonist: qHTS; D3R DiscoveRx beta-arrestin cells, luminescence, 90 min; max activation, %; hit rate 0.58% among 410,000; AID 652048, 2013; in the data active = max activation above about 30%; also: 0% is about no effect
Target sequence (P35462 whole entry, looked up): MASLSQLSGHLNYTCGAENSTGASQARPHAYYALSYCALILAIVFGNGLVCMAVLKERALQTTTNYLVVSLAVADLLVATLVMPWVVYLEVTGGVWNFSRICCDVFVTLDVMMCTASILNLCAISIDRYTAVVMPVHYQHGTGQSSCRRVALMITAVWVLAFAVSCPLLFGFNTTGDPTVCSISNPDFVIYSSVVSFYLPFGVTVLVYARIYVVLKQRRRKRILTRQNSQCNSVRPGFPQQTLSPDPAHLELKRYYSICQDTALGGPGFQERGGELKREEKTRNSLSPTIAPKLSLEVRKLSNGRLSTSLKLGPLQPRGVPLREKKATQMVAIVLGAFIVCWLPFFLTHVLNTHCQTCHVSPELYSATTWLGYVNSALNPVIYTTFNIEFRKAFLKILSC
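Agonist mode: compounds and dopamine controls were applied to plated cells for 90 min at 37 degrees C after an overnight attachment at 1500 cells/well. Luminescent read-out followed 30 - 60 minutes at room temperature with DiscoveRx detection reagent.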
DRD3 antagonist = qHTS of D3 Dopamine Receptor Antagonist: qHTS. D(3) dopamine receptor (Homo sapiens), P35462. D3R cells, DiscoveRx beta-arrestin luminescence, antagonist mode; stronger effect = lower value. max response, negative = inhibition, %. hit rate 2.5% among 360,000. AID 652054, 2013; in the data active = max response below about -50%; inconclusive = no clear call, values can overlap the other calls; also: % is scaled to controls: 0 for no effect and ±100 for the full control effect
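Cells plated overnight at 1500 cells/well, then exposed to library compounds with dopamine controls for 90 minutes at 37 degrees C. DiscoveRx reagent added for 30–60 minutes at room temperature; luminescence read, quantitative HTS format.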
HepG2 tox = qHTS for Inhibitors of TGF-b: Cytotox Counterscreen. HepG2 CAGA-GFP viability, ATP luminescence, 18 h. Potency, µM (series often up to 46.1 µM), inactives show at the top dose activity change, negative = cytotoxicity, hits mostly cytotoxic. hit rate 0.76% among 410,000. AID 588856, 2011; also: potency is read from the fitted curve at half-maximal effect
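HepG2 CAGA-GFP cells (1000/well, DMEM with 1% FBS) received compound, then TGF-beta at 500 pg/mL final, and were incubated 18 hours at 37 degrees C. Viability was read by CellTiter-Glo luminescence. Media-only wells were set as complete cell-killing and DMSO as no toxicity.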
ATXN2 expr inh = Primary qHTS for Inhibitors of ATXN expression; HEK-293 ATXN2-luciferase reporter, luminescence, 24 h; Potency, µM (top dose mostly 57 µM), inactives show at the top dose activity change, negative = inhibition, hits mostly inhibitors; hit rate 0.72% among 360,000; also: potency is read from the fitted curve at half-maximal effect; % is scaled to controls: 0 for no effect and ±100 for the full control effect; nearly all actives have a fitted effect of over 55% in size
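qHTS (up to 57 uM final) was run with 24 h compound exposure of reporter cells at 37 °C. Each well was multiplexed: SteadyGlo luminescence measured ATXN2-luciferase expression after a fluorogenic Gly-Phe-AFC viability readout (25 uM final).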
* = called active by the depositor; i = inactive; ? = inconclusive; · = no result shown. Unless noted, calls follow the shape of the dose curve; as a rule, active = well fitted curve in the direction sought with a large enough effect; inconclusive = small, poorly fitted or top-dose-only effect, or another doubt; inactive = no such curve, though single readings can be large; an effect the other way counts as inactive or inconclusive.

SMILES	TGFb inhibitor	ATXN viability	D3 ag	DRD3 antagonist	HepG2 tox	ATXN2 expr inh
CCOc1ccc(NC(=O)Cn2sc3nc(C)cc(C)c3c2=O)cc1	11µM*	i	0	0	-54%	-14%
CSc1nnc(NC(=O)c2nc(S(=O)(=O)Cc3ccccc3F)ncc2Cl)s1	?	?	-25	0	-60%	-20%
Cc1ccc(C(=O)Nc2ccon2)cc1S(=O)(=O)N1CCOCC1	25%	i	32*	15	-3%	-8%
CCOc1nc(C)ccc1-c1noc(-c2ccccc2OC)n1	17%	i	-2	8	-27%	16%
Nc1nc(Nc2ccccc2)nc2ccccc12	6%	i	-4	-2	-57%	46%
CC(C)N1CCc2c(sc(NC(=O)c3ccc(S(=O)(=O)N4CCc5ccccc54)cc3)c2C(N)=O)C1	?	?	-6	-27	13µM*	?
Cc1noc(C)c1C(=O)OCC(=O)Nc1cccc(S(=O)(=O)N(C)C)c1	-11%	i	0	0	4%	-3%
CC(C)(C)OC(=O)N1CCC(NC(=O)c2nc[nH]c2C(=O)N2CCN(C(=O)OC(C)(C)C)CC2)CC1	-5%	i	7	6	7%	7%
N#C/C(=N\Nc1ccc([N+](=O)[O-])cc1)C(N)=S	?	22µM*	-6	-8	-43%	-37%
CCC(=O)C1=C(c2ccc(Cl)cc2)N(C(=O)CC)n2c(C)nnc2S1	6.3µM*	·	-11	·	-29%	·
OC1(c2cccnc2)CCN(Cc2ccc3c(c2)CN(Cc2cccc(F)c2F)CCO3)CC1	·	i	·	·	·	·
Cn1nnnc1Sc1ncnc2scc(-c3ccc(-c4ccccc4)cc3)c12	?	?	·	·	-54%	?
CCOC(=O)CC(NS(=O)(=O)c1ccc2[nH]c3c(c2c1)CCCC3)c1ccccc1Cl (stereo unspecified)	20µM*	·	7	·	-48%	·
CCCCCCNC(=O)O[C@H]1Cn2c(=O)n(CCCCCC)c(=O)n2[C@@H]2CN(S(=O)(=O)c3ccc(C)cc3)C[C@]12O	?	·	5	-2	22µM*	?
CCOC(=O)c1c(CSc2ccc(CC)cc2)oc2ccc(O)c(CN(C)C)c12	?	·	-8	-64*	22µM*	16µM*
Nc1cc2nsnc2cc1Br	11µM*	i	-25	?	-78%	-18%
CCOc1ccc(NC(=O)C/C(N)=N/O)cc1	-32%	i	-3	-9	-4%	1%
CCc1ccc(NC(=O)C2CCN(S(=O)(=O)c3c(C)noc3/C=C/c3cccs3)CC2)cc1	-19%	·	-6	·	-20%	·
Cc1oc(-c2ccccc2NC(=O)c2ccccc2)nc1CNC(=O)c1cccc(-n2cccn2)c1	·	i	·	·	·	·
Cc1ccc(NC(=O)CSc2ccc(-c3cccnc3)nn2)cc1	9%	i	-6	1	-6%	-7%
CCn1nccc1NC(=O)c1csc([C@@H]2O[C@H](CO)[C@H](O)[C@H](O)[C@H]2O)n1	0%	i	37*	?	-4%	-4%
CCc1ccc(NC(=O)CN2CCc3ccccc3C2)cc1	8%	i	-2	-65*	-22%	39%
CCOC(=O)CNC(c1ccccc1)c1cc(Br)ccc1NC(=O)CCN1CCOCC1 (stereo unspecified)	?	?	-8	?	13µM*	·
C[C@H](NC(=O)[C@H](Cc1ccccc1)n1c(=O)[nH]c2ccccc2c1=O)C(=O)N1CCC(C(=O)O)CC1	34%	i	36*	-6	-8%	-2%
CN1CCCN(Cc2ccccc2Br)CC1	-17%	i	-10	-51*	-15%	-4%
SMILES	TGFb inhibitor	ATXN viability	D3 ag	DRD3 antagonist	HepG2 tox	ATXN2 expr inh
COc1ccccc1CNC(=O)Nc1nc(C(N)Cc2ccc(Cl)cc2)cs1 (stereo unspecified)	?	32µM*	3	11	-97%	?
CCOC(=O)c1nnn(-c2nonc2N)c1COc1ccc(F)cc1	26%	i	25	-9	-3%	-2%
O=[N+]([O-])c1ccc(O)c(/C=N\N=C2c3ccccc3-c3ccccc32)c1	2.8µM*	?	-19	-78*	-38%	22µM*
COc1ccccc1CN1CCCC(n2cc(C(=O)N3CCCCC3)nn2)C1 (stereo unspecified)	·	i	·	·	·	·
COc1ccc(Cl)cc1-n1c(=S)sc2c(=O)[nH]c(SCC(=O)NCC3CCCO3)nc21 (stereo unspecified)	8%	i	-27	-58*	-13%	3%
COc1ccc(OCC(=O)Nc2nc(-c3ccc(Br)cc3)ns2)cc1	-2%	·	10	·	-43%	·
O=C(c1ccc(Cl)cc1)N1CCCCC(Sc2nnc(-c3ccc4c(c3)OCO4)o2)C1=O (stereo unspecified)	5%	i	1	25	-30%	2.2µM*
CC(OC(=O)c1ccccc1OCCOc1ccccc1)C(=O)Nc1ccc(Br)cc1 (stereo unspecified)	4%	·	·	·	-26%	·
c1ccc(Nc2ccccc2)cc1	3%	i	1	0	16%	5%
COc1nccnc1NS(=O)(=O)c1ccc(NC(=S)NC(=O)c2ccccc2)cc1	-28%	i	-5	?	-29%	-1%
CS(=O)(=O)c1ccc(/C=C2\C=Cc3ccccc32)cc1	-18%	·	·	·	-26%	·
CCOC(=O)N1CCN(Cc2nc3cc(NC(=O)CC)ccc3n2C(C)C)CC1	8.9µM*	·	-9	·	-23%	·
Cc1sc2ccccc2[n+]1Cc1ccccc1	?	·	·	·	-4%	·
CCc1ccc(S(=O)(=O)NCc2nc3cccnc3n2Cc2cccc(OC)c2)cc1	?	·	2	·	-16%	·
CCCCCc1c2c(cc(O)c1C(=O)O)OC(=O)c1c(cc(OC)cc1C(=O)CCCC)O2	20µM*	·	3	9	-69%	?
O=C(C[n+]1ccncc1)c1cccc([N+](=O)[O-])c1	?	·	·	·	9%	·
Cc1cc(O)c(C)c(C)c1O	·	i	·	·	·	-2%
